Assay results: the supplement of paper PMC6992640
± gives the standard deviation of the averaged measurements.

Key:
Experiment in all cases: cell viability (% of vehicle); higher = less cytotoxic
Conditions in all cases: 10 µM; 72 h
[1] = tested on: HCI01 (cells of a triple-negative basal-like breast cancer xenograft)
[2] = tested on: HCI03 (cells of an ER-positive luminal breast cancer xenograft)
[3] = tested on: HCI09 (cells of a triple-negative luminal androgen receptor type breast cancer xenograft)
[4] = tested on: HCI11 (cells of an ER-positive luminal breast cancer xenograft)
[5] = tested on: HCI13 (cells of an ER-positive luminal breast cancer xenograft)
[6] = tested on: HCI16 (cells of a triple-negative basal-like breast cancer xenograft)
[7] = tested on: UCD52 (cells of a triple-negative basal-like breast cancer xenograft)
[8] = tested on: WHIM2 (cells of a triple-negative basal-like breast cancer xenograft)
[9] = tested on: WHIM30 (cells of a triple-negative basal-like breast cancer xenograft)
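Note: PDX cells carrying CMV promoter-driven luciferase, viability read as total photon flux per second by IVIS imaging following D-luciferin, vehicle control 0.1% DMSO.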

Row | Compound | cell viability [1] | cell viability [2] | cell viability [3] | cell viability [4] | cell viability [5] | cell viability [6] | cell viability [7] | cell viability [8] | cell viability [9]
1 | COc1cc2c(cc1OC)CC(=O)N(CCCN(C)CC1Cc3cc(OC)c(OC)cc31)CC2.Cl (configuration not stated) [Ivabradine HCl] | 105 ± 7.9 | 121 | 100 ± 19 | 114 | 99.3 ± 3.9 | 97.9 | 85.7 ± 11 | 93.2 ± 17 | 123 ± 5.3
2 | COC(=O)CCc1ccc(OCC(O)CNC(C)C)cc1.Cl (configuration not stated) [Esmolol HCl] | 133 ± 46 | 121 | 96.2 ± 1.9 | 95.3 | 96.8 ± 12 | 122 | 105 ± 18 | 108 ± 17 | 113 ± 2.2
3 | Cc1c(OCC(F)(F)F)ccnc1CS(=O)c1nc2ccccc2[nH]1 (configuration not stated) [Dexlansoprazole] | 188 ± 46 | 149 | 94.9 ± 51 | 134 | 188 ± 57 | 170 | 143 ± 8.5 | 173 ± 16 | 186 ± 9.4
4 | CCOC(=O)C1=C(C)NC(C)=C(C(=O)OC)C1c1cccc(Cl)c1Cl (configuration not stated) [Felodipine] | 116 ± 5 | 117 | 118 ± 6.6 | 114 | 112 ± 15 | 97.9 | 88.5 ± 2.3 | 102 ± 10 | 124 ± 2.7
5 | NC(=O)Cc1cccc(C(=O)c2ccccc2)c1N [Nepafenac] | 117 ± 21 | 101 | 94.6 ± 3.9 | 95.4 | 84.1 ± 5.7 | 94.2 | 104 ± 1.5 | 159 ± 69 | 136 ± 14
6 | CCOC(=O)CC(=O)N1CCSC1COc1ccccc1OC (configuration not stated) [Moguisteine] | 68.2 ± 37 | 114 | 102 ± 8.2 | 89.5 | 115 ± 9 | 127 | 83.2 ± 4.3 | 88.7 ± 22 | 131 ± 4.4
7 | NC(CSCCCO)C(=O)O (configuration not stated) [Fudosteine] | 91 ± 9.3 | 103 | 87.1 ± 7.6 | 94.5 | 107 ± 11 | 96.1 | 77.3 ± 4.8 | 112 ± 14 | 91.1 ± 8.5
8 | CCOc1nc2cccc(C(=O)O)c2n1Cc1ccc(-c2ccccc2-c2nc(=O)o[nH]2)cc1 [Azilsartan] | 79.7 ± 44 | 142 | 84.8 ± 13 | 92 | 99.8 ± 2.6 | 96.2 | 83.3 ± 7.1 | 97.9 ± 13 | 97.5 ± 2.2
9 | COc1ccc(CC2c3cc(OC)c(OC)cc3CC[N+]2(C)CCC(=O)OCCCCCOC(=O)CC[N+]2(C)CCc3cc(OC)c(OC)cc3C2Cc2ccc(OC)c(OC)c2)cc1OC.O=S(=O)([O-])c1ccccc1.O=S(=O)([O-])c1ccccc1 (configuration not stated) [Cisatracurium Besylate] | 177 ± 73 | 129 | 102 ± 17 | 109 | 80.4 ± 3.9 | 129 | 119 ± 6.3 | 65.1 ± 7.3 | 120 ± 7
10 | Cc1onc(-c2ccccc2)c1-c1ccc(S(N)(=O)=O)cc1 [Valdecoxib] | 126 ± 28 | 126 | 85.3 ± 11 | 98 | 109 ± 1.1 | 99.8 | 74 ± 11 | 95.5 ± 4.2 | 78.92 ± 0.35
11 | O=C1Nc2ccc(Cl)cc2C(C#CC2CC2)(C(F)(F)F)O1 (configuration not stated) [Efavirenz] | 114 ± 16 | 85.9 | 68.9 ± 7.4 | 99.8 | 82.9 ± 7.3 | 108 | 69.5 ± 1.9 | 69.6 ± 46 | 82.3 ± 17
12 | CC(C)OC(=O)C(C)NP(=O)(OCC1OC(n2ccc(=O)[nH]c2=O)C(C)(F)C1O)Oc1ccccc1 (configuration not stated) | 85.3 ± 7.8 | 103 | 79.3 ± 11 | 79.5 | 82.5 ± 5.5 | 141 | 84.26 ± 0.3 | 104 ± 7 | 120 ± 5
13 | CN1C[C@@H]2c3ccccc3Oc3ccc(Cl)cc3[C@H]2C1.O=C(O)/C=C/C(=O)O [Asenapine] | 91.9 ± 7 | 93 | 68.9 ± 5.4 | 93.7 | 72.7 ± 4.8 | 121 | 71 ± 5.6 | 79.5 ± 14 | 114 ± 25
14 | COc1cc2nc(N(C)CCCNC(=O)C3CCCO3)nc(N)c2cc1OC.Cl (configuration not stated) [Alfuzosin HCl] | 103 ± 3 | 97.4 | 105 ± 8.8 | 113 | 101 ± 24 | 113 | 91.6 ± 8.4 | 85.5 ± 3 | 133 ± 8.8
15 | Cc1cc(C#N)cc(C)c1Oc1nc(Nc2ccc(C#N)cc2)nc(N)c1Br [Etravirine (TMC125)] | 107 ± 6.5 | 127 | 91.9 ± 4.6 | 93.4 | 86.559 ± 0.026 | 109 | 99.3 ± 18 | 92.3 ± 3.6 | 137.8 ± 0.96
16 | CC(O)C1C(=O)N2C(C(=O)OCOC(=O)C(C)(C)C)=C(SC3CN(C4=NCCS4)C3)C(C)C12 (configuration not stated) [Tebipenempivoxil] | 130 ± 21 | 110 | 142 ± 85 | 115 | 101 ± 34 | 89.7 | 97.2 ± 11 | 112 ± 53 | 133 ± 17
17 | COC(=O)C1C2CC3c4[nH]c5cc(OC)ccc5c4CCN3CC2CC(OC(=O)c2cc(OC)c(OC)c(OC)c2)C1OC.Cl (configuration not stated) [Reserpine hydrochloride] | 109 ± 8.9 | 114 | 66.7 ± 3.4 | 97.6 | 124 ± 17 | 87.9 | 79.9 ± 1.5 | 92.6 ± 19 | 78.4 ± 6.3
18 | Cl.NCCc1ccc(O)c(O)c1 [Dopamine HCl] | 112 ± 25 | 103 | 113 ± 37 | 84.4 | 59 ± 2.7 | 125 | 93.6 ± 0.5 | 56 ± 2.1 | 128 ± 6.4
19 | CCOc1ccc(Cc2cc(C3OC(CO)C(O)C(O)C3O)ccc2Cl)cc1 (configuration not stated) [Dapagliflozin] | 112 ± 8.7 | 113 | 89.6 ± 9.1 | 110 | 107 ± 18 | 128 | 78.8 ± 4.8 | 84 ± 6.9 | 103 ± 24

Row | Compound | cell viability [1] | cell viability [2] | cell viability [3] | cell viability [4] | cell viability [5] | cell viability [6] | cell viability [7] | cell viability [8] | cell viability [9]
20 | COc1cc(C2c3cc4c(cc3C(OC3OC5COC(c6cccs6)OC5C(O)C3O)C3COC(=O)C23)OCO4)cc(OC)c1O (configuration not stated) [Teniposide] | 104 ± 2.6 | 112 | 105 ± 36 | 111 | 134 ± 40 | 118 | 111 ± 1.8 | 87.3 ± 23 | 96.6 ± 4.3
21 | Cc1c(F)cc(C(=O)NC2CC2)cc1-c1ccc(C(=O)NCC(C)(C)C)cn1 [Losmapimod] | 84 ± 16 | 91.4 | 84.4 ± 21 | 60 | 71 ± 2.2 | 81.6 | 58.1 ± 1.8 | 76.5 ± 16 | 101 ± 6.2
22 | C#C[C@]1(O)CC[C@H]2[C@@H]3CCC4=CCCC[C@@H]4[C@H]3C(=C)C[C@@]21CC [Desogestrel] | 94.9 ± 2.5 | 146 | 81 ± 11 | 87.2 | 41.5 ± 5.2 | 97.5 | 74.4 ± 2 | 64.2 ± 39 | 71.8 ± 53
23 | CCC1OC(=O)C(C)C(OC2CC(C)(OC)C(O)C(C)O2)C(C)C(OC2OC(C)CC(N(C)C)C2O)C(C)(O)CC(C)C2NC(COCCOC)OC(C2C)C1(C)O (configuration not stated) [Dirithromycin] | 143 ± 72 | 117 | 89.5 ± 16 | 94 | 76.3 ± 11 | 103 | 81.8 ± 15 | 90.6 ± 12 | 92.4 ± 3.8
24 | CCC1OC(=O)C(C)C(OC2CC(C)(OC)C(O)C(C)O2)C(C)C(OC2OC(C)CC(N(C)C)C2O)C(C)(O)CC(C)C(=O)C(C)C(O)C1(C)O (configuration not stated) [Erythromycin] | 106 ± 13 | 101 | 96.7 ± 12 | 92.7 | 77.2 ± 9.7 | 113 | 95 ± 17 | 118 ± 36 | 167.6 ± 0.38
25 | CN(C)c1nc(N(C)C)nc(N(C)C)n1 [Altretamine] | 94.8 ± 11 | 96.7 | 89.6 ± 2.6 | 96.8 | 77.9 ± 3.4 | 108 | 78 ± 4.9 | 115 ± 5.7 | 109.4 ± 0.74
26 | C#CCC(Cc1cnc2nc(N)nc(N)c2n1)c1ccc(C(=O)NC(CCC(=O)O)C(=O)O)cc1 (configuration not stated) [Pralatrexate] | 134 ± 15 | 117 | 102 ± 11 | 115 | 157 ± 27 | 103 | 110 ± 8.8 | 121 ± 10 | 117 ± 4.2
27 | O=c1nc[nH]c2c1ncn2C1CCC(CO)O1 (configuration not stated) [Didanosine] | 105.3 ± 0.26 | 139 | 95.4 ± 7 | 118 | 99.18 ± 0.8 | 90.8 | 96.8 ± 9.7 | 98.5 ± 22 | 90.6 ± 1.1
28 | CCOC(=O)n1ccn(C)c1=S [Carbimazole] | 90.9 ± 7.9 | 145 | 95 ± 11 | 93.4 | 66.4 ± 18 | 101 | 95.5 ± 7.5 | 104 ± 30 | 135 ± 11
29 | CC(C)C1C(=O)NC(CCCN=C(N)N)C(=O)NCC(=O)NC(CC(=O)O)C(=O)NC(Cc2ccccc2)C(=O)N1C (configuration not stated) [Cilengitide] | 114 ± 9.1 | 76.7 | 125 ± 49 | 97.4 | 124 ± 12 | 91 | 84.4 ± 5.5 | 94.1 ± 6.8 | 143 ± 14
30 | NC(=O)C1CCCc2c1[nH]c1ccc(Cl)cc21 (configuration not stated) | 145 ± 13 | 182 | 102 ± 2.3 | 128 | 148 ± 9 | 121 | 128 ± 12 | 141 ± 7.4 | 161 ± 24
31 | CN(C)CCc1c[nH]c2ccc(CS(=O)(=O)N3CCCC3)cc12.O=C(O)CC(O)C(=O)O [Almotriptan Malate] | 105 ± 5 | 132 | 103 ± 6 | 86.5 | 84.8 ± 7.8 | 144 | 87.7 ± 4.3 | 90.6 ± 0.17 | 134 ± 8
32 | COc1ccc(-c2ccc3cc(C(=O)O)ccc3c2)cc1C12CC3CC(CC(C3)C1)C2 [Adapalene] | 119 ± 6.1 | 81.4 | 92.2 ± 40 | 95.5 | 139 ± 23 | 82.7 | 179 ± 28 | 83.8 ± 12 | 114 ± 18
33 | Cl.N#Cc1ccc2[nH]cc(CCCCN3CCN(c4ccc5oc(C(N)=O)cc5c4)CC3)c2c1 [Vilazodone Hydrochloride] | 135 ± 3.5 | 103 | 104 ± 18 | 122 | 113 ± 6.7 | 166 | 111 ± 3.3 | 109 ± 20 | 112 ± 17
34 | Cc1c(-c2cnccn2)ssc1=S [Oltipraz] | 89.2 ± 5.2 | 113 | 88.5 ± 4 | 66.1 | 89.8 ± 8.7 | 104 | 94.8 ± 9.3 | 91 ± 14 | 72.8 ± 2.9
35 | CC(=O)OCC(=O)NCCCOc1cccc(CN2CCCCC2)c1.Cl [Roxatidine Acetate HCl] | 175 ± 22 | 118 | 121 ± 11 | 120 | 141 ± 22 | 131 | 95.5 ± 9.9 | 106 ± 3.1 | 128 ± 15
36 | CCCCOc1cc(C(=O)NCCN(CC)CC)c2ccccc2n1.Cl [Dibucaine (Cinchocaine) HCl] | 124 ± 13 | 154 | 92.3 ± 9.3 | 103 | 116 ± 5.1 | 101 | 68 ± 3.4 | 96.4 ± 5.9 | 109 ± 4.7
37 | Cc1cnc(C(=O)NCCc2ccc(S(=O)(=O)NC(=O)NC3CCCCC3)cc2)cn1 [Glipizide] | 104 ± 16 | 128 | 106 ± 16 | 108 | 93.1 ± 1.8 | 99.1 | 83.6 ± 5.6 | 87.2 ± 11 | 138 ± 12
38 | C[N+](C)(CCOc1ccccc1)Cc1ccccc1.O=C(O)c1cc2ccccc2cc1[O-] [Bephenium Hydroxynaphthoate] | 121 ± 9.4 | 127 | 128 ± 23 | 125 | 103 ± 21 | 104 | 89.6 ± 12 | 112 ± 22 | 151 ± 20
